Assay outcomes deposited in PubChem BioAssay by several laboratories.
CSC inhib – cancer stem cell inhibition. cancer stem cell-like cells viability, luminescence. inhibition, % at 7.5 µM. 300,000 compounds, 1.1% hits. AID 2717; in the data active means inhibition above about 75%; tested in HMLE shEcad cells
Gli-Sufu antag – blocks Gli-Sufu signaling in a luciferase reporter; inhibition, % at 5 µM; 340,000 compounds, 0.74% hits; AID 588413; Sufu-KO-LIGHT fibroblasts, Gli luciferase reporter luminescence;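 active means inhibition above about 55%, limit read from the data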
Mdm2 MdmX PPI – disrupts the human Mdm2-MdmX interaction | 330,000 compounds, 3% hits | SaOS-2 split-luciferase Mdm2/MdmX complementation, luminescence | O15151+Q00987 | inhibition, % at 8 µM;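 active means inhibition of at least 50% at 8 µM in the primary screen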
Target sequence (O15151 whole entry, looked up): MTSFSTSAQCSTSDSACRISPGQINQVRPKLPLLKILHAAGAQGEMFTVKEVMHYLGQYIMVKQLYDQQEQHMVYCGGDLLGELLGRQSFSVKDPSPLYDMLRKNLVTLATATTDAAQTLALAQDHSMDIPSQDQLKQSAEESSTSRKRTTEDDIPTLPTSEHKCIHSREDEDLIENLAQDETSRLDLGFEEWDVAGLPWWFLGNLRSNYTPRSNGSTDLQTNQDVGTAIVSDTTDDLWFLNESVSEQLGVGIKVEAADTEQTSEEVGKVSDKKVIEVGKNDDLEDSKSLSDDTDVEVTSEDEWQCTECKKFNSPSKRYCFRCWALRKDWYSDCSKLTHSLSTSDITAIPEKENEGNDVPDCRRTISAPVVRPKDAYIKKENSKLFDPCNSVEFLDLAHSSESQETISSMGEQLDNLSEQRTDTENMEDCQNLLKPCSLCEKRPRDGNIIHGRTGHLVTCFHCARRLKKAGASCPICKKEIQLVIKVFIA
Target sequence (Q00987 whole entry, looked up): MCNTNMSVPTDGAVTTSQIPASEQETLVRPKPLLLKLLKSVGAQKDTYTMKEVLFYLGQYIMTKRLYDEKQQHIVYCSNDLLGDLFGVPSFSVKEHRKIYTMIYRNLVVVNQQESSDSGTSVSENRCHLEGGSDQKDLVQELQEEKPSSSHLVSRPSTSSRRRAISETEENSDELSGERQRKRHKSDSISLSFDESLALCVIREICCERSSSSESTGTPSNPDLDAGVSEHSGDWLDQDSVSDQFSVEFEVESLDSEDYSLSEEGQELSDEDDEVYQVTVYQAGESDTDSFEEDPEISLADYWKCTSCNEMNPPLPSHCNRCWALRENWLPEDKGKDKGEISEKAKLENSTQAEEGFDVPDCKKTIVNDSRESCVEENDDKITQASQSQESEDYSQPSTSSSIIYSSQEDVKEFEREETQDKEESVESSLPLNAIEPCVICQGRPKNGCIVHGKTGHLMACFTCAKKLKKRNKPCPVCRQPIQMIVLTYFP
MPTP inh – blocks calcium-induced mitochondrial swelling; 360,000 compounds, 1.4% hits; isolated mouse mitochondria, Ca2+ swelling absorbance, 30 min; inhibition, % at 10 µM; AID 602449;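 active means inhibition of 50% or more, scaled per plate between neutral and stimulator controls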
Beta cell apopt – blocks beta cell apoptosis; INS-1E cytokine-induced death, ATP luminescence, 48 h; percent of positive-control rescue, neutral wells zero; protection from apoptosis, % (test concentration not listed); 300,000 compounds, 0.8% hits;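 active means Every replicate reaches about 75%, or at least half do and their mean reaches it too, limit read from the data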;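 further: higher means more ATP so stronger rescue from cytokine killing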
GRIN3A LBD mod – modulates the human NR3A ligand-binding domain; NR3A LBD differential scanning fluorimetry, Tm shift; 0% = protein alone, 100% = glycine-bound protein; Tm shift relative to glycine control, % at 25 µM; 340,000 compounds, 2.5% hits; AID 1259313;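 active means melting temperature shift of at least 10% of the positive control shift, at one fixed dose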
Mdm2-MdmX conf – confirmation of human Mdm2/MdmX interaction inhibitors | shares compounds with Mdm2 MdmX PPI | Mdm2-MdmX binding, luminescent assay | inhibition, % at 8 µM | 10,000 compounds, 55% hits | AID 489028; in the data active means inhibition above about 40%
FLuc counter – counter-screen for Mdm2/MdmX inhibitors: full-length luciferase; shares compounds with Mdm2 MdmX PPI; SaOS-2 full-length luciferase counterscreen, luminescence; inhibition, % at 8 µM; 6,200 compounds, 77% hits; AID 504607;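 active means mean inhibition at 8 µM reaching about 37%, which flags the compound as non-specific, limit read from the data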;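 further: p53-null SaOS-2 cells with luciferase driven by a doxycycline-inducible promoter; compound on cells about two nights before reading with doxycycline added after day one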
Numbers stand for hits; . = inactive; / = no result shown. Hits are enriched below; roughly 6.6% of the tested compounds scored in any of these assays.

SMILES	CSC inhib	Gli-Sufu antag	Mdm2 MdmX PPI	MPTP inh	Beta cell apopt	GRIN3A LBD mod	Mdm2-MdmX conf	FLuc counter
Cc1ccc(C(=O)N2CCCC2)cc1S(=O)(=O)Nc1ccccc1	.	.	.	.	.	.	/	/
C[C@H](CO)N1C[C@H](C)[C@H](CN(C)Cc2ccccc2)Oc2ccc(NC(=O)Nc3ccc(F)cc3)cc2C1=O	.	.	65	.	.	.	.	/
O=C(Nc1nc(-c2ccncc2)cs1)c1ccc(F)cc1	.	.	66	.	.	.	.	/
COc1cc2c(C#N)c(N3CCN(c4ccccc4OC)CC3)nc(N)c2c(N)n1	.	.	75	.	.	.	.	/
C[C@@H]1CN([C@@H](C)CO)C(=O)CCCn2nncc2CO[C@@H]1CN(C)C(=O)Cc1ccccc1	/	/	/	.	/	/	/	/
O=C(CN1C(=O)c2ccccc2S1(=O)=O)c1ccc2c(c1)OCCCO2	.	96	95	.	.	.	81	56
CCOC(=O)c1c(NC(=O)COC(=O)c2ccccn2)sc2c1CCC2	.	.	.	.	.	.	/	/
COc1ccc(NC(=O)CCOc2ccccc2F)cc1S(=O)(=O)N1CCCCC1	/	.	.	.	.	.	/	/
COc1ccccc1N1CCN(C(=O)COc2cc(C)cc(C)c2)CC1	.	.	.	.	.	.	/	/
CCOC(=O)c1ccc(-c2c(-c3cc(OC)c(OC)c(OC)c3)noc2C)cc1F	.	.	62	.	.	.	52	89
Cc1noc(C)c1-c1ccc2ncnc(NCC3CCCCN3C)c2c1 (stereo not given)	.	.	72	.	.	.	47	73
COc1ccc(C)cc1NC(=S)N1CC(C)OC(C)C1 (stereo not given)	.	.	.	.	.	.	/	/
Cc1cccc(-n2cc(CN(C)Cc3nccn3C)c(-c3cccc(F)c3)n2)c1	103	.	.	.	.	.	/	/
N/C(=N\OC(=O)N1CCOCC1)c1ccc(Cl)cc1	.	.	92	.	.	.	61	148
CC(=O)Nc1ccc(S(=O)(=O)NCCC(=O)OCc2csc(CC(=O)Nc3ccccc3C)n2)cc1	.	.	51	.	/	.	.	/
COc1ccc(CCC(=O)NC2CCCc3ccccc32)cc1OC (stereo not given)	.	.	.	.	/	.	/	/
CCC(=O)Nc1cc(Cl)ccc1C(=O)O	.	.	.	.	/	.	/	/
Cc1cc(N2CCCC2)nc2ccc(NC(=S)NCCCN3CCC(C)CC3)cc12	.	.	100.3	.	.	.	.	48.8
COc1ccc(N/C(N)=N/c2nc(CSc3nnc(C)s3)cc(=O)[nH]2)cc1	.	.	52.1	.	.	.	65.0	65.4
CCOC(=O)c1cnc2ccc(C)cc2c1Sc1ccccc1	.	.	.	.	.	.	/	/
CCS(=O)(=O)N1CCC(C(=O)NCCCN2CCC(Cc3ccccc3)CC2)CC1	.	.	.	.	.	.	/	/
O=c1cc(Nc2ccc3c(c2)OCCO3)[nH]c(=O)n1-c1ccc(Br)cc1	/	.	55.1	.	/	.	.	/
COc1ccc(C(=O)Cn2c(C(=O)/C=C/c3ccccc3)nc3ccccc32)cc1	.	.	72	.	.	.	46	61
CCOc1ccc(-n2nnnc2SCC(=O)c2ccccc2)cc1	.	.	67.8	.	.	.	.	/
O=S(=O)(c1ccccc1OC(F)(F)F)N1CCN(c2ccnc3cc(Cl)ccc23)CC1	.	.	59	.	.	.	.	/
Cc1cc(N/N=C/c2cccc([N+](=O)[O-])c2)nc(-n2nc(C)cc2C)n1	.	.	.	.	.	.	/	/
O=C(Nc1nc(-c2ccccn2)cs1)c1cc(Cl)ccc1[N+](=O)[O-]	94.0	65.1	83.3	.	93.2	.	75.2	.
O=C(COc1cc2oc(=O)c3c(c2cc1Cl)CCC3)Nc1ccc(CN2CCOCC2)cc1	.	.	52	.	.	.	.	/
CCCC(=O)Nc1cccc(-c2cn3cccnc3n2)c1	.	.	.	.	.	.	/	/
